# In PubChem BioAssay (Tox21):
# “And” between values parts separate entries of the source, which are not always exact repeats. Identical values can stand only once. Results filed as inconclusive are left out. Where a call stands in place of a potency, no number is given. Some structures have more than one record in an assay (separate samples or runs), and their calls can disagree. The source made the active and inactive calls. The call rests on the fitted dose curve; in most records, active means well fitted curve in the direction sought with a large enough effect in the repeat runs; inconclusive means weak or mixed curves; inactive means no such curve, though single readings can be large; an effect the other way counts as inactive or inconclusive.
# Tests used:
# [1] = qHTS assay to identify small molecule antagonists of the glucocorticoid receptor (GR) signaling pathway - cell viability counter screen (AID 720693); further: nearly all actives have a fitted effect of over 55% in size
# [2] = qHTS assay for identifying genotoxic compounds that show differential cytotoxicity against isogenic chicken DT40 cell lines with known DNA damage response pathways - wild type cell line (AID 743012); further: nearly all actives have a fitted effect of over 60% in size; further: potency means the concentration at half of the fitted maximal effect
# Outline: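 Wild-type DT40 cells (300/well) exposed to compounds for 40 hours at 37 C/5% CO2. Viability read by CellTiter-Glo luminescence after 30 min at room temperature.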
# [3] = qHTS assay for identifying genotoxic compounds that show differential cytotoxicity against isogenic chicken DT40 cell lines with known DNA damage response pathways - Rev3 mutant cell line (AID 743014); further: nearly all actives have a fitted effect of over 55% in size; further: potency means the concentration at half of the fitted maximal effect
# [4] = qHTS assay for identifying genotoxic compounds that show differential cytotoxicity against isogenic chicken DT40 cell lines with known DNA damage response pathways - Rad54/Ku70 mutant cell line (AID 743015); further: nearly all actives have a fitted effect of over 60% in size; further: potency means the concentration at half of the fitted maximal effect
# [5] = qHTS assay to identify small molecule antagonists of the androgen receptor (AR) signaling pathway - cell viability counter screen (AID 743033; further: nearly all actives have a fitted effect of over 45% in size)
# [6] = qHTS assay to identify small molecule antagonists of the androgen receptor (AR) signaling pathway using the MDA cell line - cell viability counter screen (AID 743041; further: nearly all actives have a fitted effect of over 45% in size)
# Outline: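 MDA-kb2 AR-luc cells (MMTV-luciferase, AR/GR responsive) treated with compounds plus R1881 agonist for 16 h at 37C. CellTiter-Fluor added at 15.5 h; fluorescence read after 30 min in the same wells.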
SMILES,Potency [1],Potency [2],Potency [3],Potency [4],Potency [5],Potency [6]
CCN(N=O)C(N)=O,inactive,inactive,inactive,inactive,inactive,inactive
N#CC(Br)Br,inactive,inactive,inactive,inactive,inactive,inactive
CCC(C)(c1ccc(O)cc1)c1ccc(O)cc1,inactive,27.3 µM (active),61.1 µM (active) and 34.4 µM (active),30.6 µM (active),inactive,inactive
CNC(=O)N(C)c1nnc(C(C)(C)C)s1,inactive,inactive,inactive,inactive,inactive,inactive
C=CCN(CC=C)C(=O)C(Cl)Cl,inactive,inactive,inactive,inactive,inactive,inactive
N[C@@H](Cc1ccc(N(CCCl)CCCl)cc1)C(=O)O,inactive,944 nM (active) and 8.28 µM (active),75 nM (active) and 117 nM (active),2.37 µM (active) and 8.28 µM (active),inactive,inactive
Cc1ccccc1[N+](=O)[O-],inactive,inactive,inactive,inactive,inactive,inactive
CCCCCCCCCCCOC(=O)c1ccccc1C(=O)OCCCCCCCCCCC,inactive,inactive,inactive,inactive,inactive,inactive
CCCCN(CCCC)N=O,inactive,inactive,inactive,inactive,inactive,inactive
Nn1cnnc1,inactive,inactive,inactive,inactive,inactive,inactive
c1nc[nH]n1,inactive,inactive,inactive,inactive,inactive,inactive
N#CCCCl,inactive,inactive,inactive,inactive,inactive,inactive
O=P(Oc1ccccc1)(Oc1ccccc1)Oc1ccccc1,inactive,54.2 µM (active) and 48.6 µM (active),60.8 µM (active) and 48.6 µM (active),38.4 µM (active) and 27.3 µM (active),inactive,inactive
CCOCN(C(=O)CCl)c1c(C)cccc1CC,inactive,51.4 µM (active) and 17.2 µM (active),7.27 µM (active) and 6.11 µM (active),20.5 µM (active) and 7.7 µM (active),inactive,inactive
NC(=S)Nc1ccccc1,inactive,inactive,inactive,inactive,inactive,inactive
CCC(C)c1ccc(O)cc1 (stereo unspecified),inactive,inactive,inactive and 61.1 µM (active),inactive and 43.3 µM (active),inactive,inactive
O=S(=O)(Oc1ccc(Cl)cc1)c1ccc(Cl)cc1,inactive,inactive,inactive,inactive,inactive,inactive
CC(C)NC(C)C,inactive,inactive,inactive,inactive,inactive,inactive
c1ccc(N=Nc2ccccc2)cc1,inactive,inactive,inactive,inactive,inactive,inactive
C1=Cc2cccc3cccc1c23,inactive,inactive,60.1 µM (active),inactive,inactive,inactive
Cc1ccc(N)c(N)c1,inactive,54.6 µM (active) and 17.2 µM (active),30.7 µM (active) and 21.7 µM (active),48.7 µM (active) and 21.7 µM (active),inactive,inactive
c1ccc(NNc2ccccc2)cc1,inactive,inactive and 30.6 µM (active),24.3 µM (active),inactive and 27.3 µM (active),inactive,inactive
Nc1ccc(-c2ccccc2)cc1,inactive,inactive and 54.5 µM (active),inactive and 54.5 µM (active),inactive and 30.6 µM (active),inactive,inactive
CCCCCCOC(=O)c1ccccc1C(=O)OCCCCCC,inactive,inactive and 30.6 µM (active),inactive,inactive,inactive,inactive
Nc1cccnc1,inactive,inactive,inactive,inactive,inactive,inactive
Clc1nc(Cl)nc(Cl)n1,inactive,15.4 µM (active),inactive and 15.4 µM (active),inactive and 13.7 µM (active),inactive,inactive
